Experimental data reported in PubChem BioAssay AID1159580 (chemical genetic matrix, 2015).
Where “and” joins values, the source holds several entries; their conditions need not be identical. Equal entries are not always repeated. Among all 5,500 compounds or so, about 2,000 (36%) were called active. Inconclusive results (about 18%) are left out. Cut-off read from the data, not from the text of the source: active = normalized growth mostly below about 0.91 (no sharp cut-off); inconclusive = no clear call, values can overlap the other calls; inactive = mostly above about 0.92. The list shows a part of the results.

Experiment: chemical genetic growth profiling, strain panel (AID 1159580);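 note: tested at 20 µM; growth read once vehicle control cultures reached saturation at 30 °C; 1 = growth at the plate median or of vehicle wells; lower values mean less growth of the strain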
Conditions: S. cerevisiae deletion strains, growth OD

Measured: normalized growth

COC1=CC(C)[C@@H]2C[C@H]3OC(=O)C[C@H]4C(C)=C(OC)C(=O)C([C@@]34C)[C@@]2(C)C1=O (some centres undefined)
inactive: locus YAL021C, strain ccr4, active compounds read low 0.997 | locus YAL026C, strain drs2, active compounds read low 0.979 | locus YAL030W, strain snc1, active compounds read low 0.988 | locus YBL061C, strain skt5, active compounds read low 0.987 | locus YBR009C, strain hhf1, active compounds read low 0.962 | locus YBR021W, strain FUR4, active compounds read low 0.994 | locus YBR023C, strain chs3, active compounds read low 0.978 | locus YBR171W, strain sec66, active compounds read low 0.977 | locus YBR229C, strain ROT2, active compounds read low 1.01 | locus YBR231C, strain swc5, active compounds read low 0.988 | locus YBR279W, strain paf1, active compounds read low 0.985 | locus YCL011C, strain gbp2, active compounds read low 0.977 | locus YCL016C, strain dcc1, active compounds read low 0.981 | locus YCL029C, strain bik1, active compounds read low 1.02 | locus YCL061C, strain MRC1, active compounds read low 0.99 | locus YCL069W, strain vba3, active compounds read low 0.981 | locus YCR088W, strain abp1, active compounds read low 0.978 | locus YDL005C, strain med2, active compounds read low 0.975 | locus YDL035C, strain GPR1, active compounds read low 1.01 | locus YDL040C, strain nat1, active compounds read low 0.981 | locus YDL074C, strain BRE1, active compounds read low 1.03 | locus YDL101C, strain DUN1, active compounds read low 1.01 | locus YDL185W, strain tfp1, active compounds read low 1.02 | locus YDL192W, strain arf1, active compounds read low 1.02 | locus YDR001C, strain nth1, active compounds read low 0.976 | locus YDR069C, strain doa4, active compounds read low 0.984 | locus YDR101C, strain arx1, active compounds read low 1.02 | locus YDR137W, strain rgp1, active compounds read low 1 | locus YDR159W, strain sac3, active compounds read low 0.988 | locus YDR162C, strain NBP2, active compounds read low 1.03 | locus YDR195W, strain ref2 0.966 | locus YDR297W, strain sur2, active compounds read low 0.978 | locus YDR318W, strain mcm21, active compounds read low 1 | locus YDR334W, strain swr1, active compounds read low 0.971 | locus YDR335W, strain msn5, active compounds read low 0.986 | locus YDR388W, active compounds read low 1 | locus YDR392W, strain spt3, active compounds read low 0.88 | locus YDR502C, strain sam2, active compounds read low 1.01 | locus YEL003W, strain gim4, active compounds read low 0.975 | locus YEL037C, strain rad23, active compounds read low 0.972 | locus YEL061C, strain CIN8 (second series), active compounds read low 0.965 | locus YEL061C, strain CIN8, active compounds read low 1.01 | locus YER015W, strain faa2, active compounds read low 0.983 | locus YER016W, strain bim1, active compounds read low 0.973 | locus YER110C, active compounds read low 1.01 | locus YER111C, strain swi4, active compounds read low 0.972 | locus YER155C, strain BEM2 (second series), active compounds read low 0.978 | locus YER155C, strain BEM2, active compounds read low 1 | locus YER167W, strain BCK2, active compounds read low 1.01 | locus YFR010W, strain ubp6, active compounds read low 0.98 | locus YGL078C, strain dbp3, active compounds read low 1.02 | locus YGL086W, strain mad1, active compounds read low 1.02 | locus YGL167C, strain pmr1, active compounds read low 0.968 | locus YGL173C, strain kem1, active compounds read low 0.973 | locus YGL227W, strain vid30, active compounds read low 0.968 | locus YGL240W, strain doc1, active compounds read low 0.972 | locus YGL248W, strain PDE1, active compounds read low 1.03 | locus YGL253W, strain hxk2, active compounds read low 0.983 | locus YGR078C, strain PAC10, active compounds read low 1.04 | locus YGR135W, strain pre9, active compounds read low 1.02 | locus YGR229C, strain SMI1, active compounds read low 1.03 | locus YGR252W, strain gcn5, active compounds read low 1.04 | locus YHR013C, strain ard1, active compounds read low 0.926 | locus YHR027C, strain rpn1, active compounds read low 0.989 | locus YHR030C, strain SLT2, active compounds read low 1.01 and 1.04 | locus YHR079C, strain IRE1 (second series), active compounds read low 1.01 | locus YHR079C, strain IRE1, active compounds read low 1.01 | locus YHR094C, strain hxt1, active compounds read low 1.03 | locus YHR129C, strain ARP1, active compounds read low 1.01 | locus YHR142W, strain chs7, active compounds read low 0.981 | locus YHR200W, strain rpn10, active compounds read low 1.01 | locus YIL066C, strain RNR3, active compounds read low 1.02 | locus YIL073C, strain SPO22, active compounds read low 1.06 | locus YIL125W, strain kgd1, active compounds read low 1.01 | locus YIR030C, strain dcg1, active compounds read low 1.02 | locus YJL092W, strain hpr5, active compounds read low 0.975 | locus YJL095W, strain BCK1 (second series), active compounds read low 0.98 | locus YJL095W, strain BCK1, active compounds read low 1.05 and 1.02 | locus YJL115W, strain asf1, active compounds read low 0.978 | locus YJL129C, strain trk1, active compounds read low 0.971 | locus YJL134W, strain LCB3, active compounds read low 1.01 | locus YJL154C, strain vps35, active compounds read low 0.975 | locus YJL164C, strain tpk1, active compounds read low 0.989 | locus YJL166W, strain qcr8, active compounds read low 0.987 | locus YJL168C, strain set2, active compounds read low 1.01 | locus YJL187C, strain SWE1 (second series), active compounds read low 1.03 | locus YJL187C, strain SWE1, active compounds read low 0.993 | locus YJR043C, strain POL32, active compounds read low 1 | locus YJR066W, strain TOR1, active compounds read low 0.993
